Drawing on ChEMBL document CHEMBL1961873, “Compounds: GSK PKIS; Assays: Nanosyn kinase panel” (2012), this text covers inhibition for two molecules.

What is called inhibition is the change of the read-out against control, counted positive when it falls.

The target of assay [1] is T1, Inhibitor of nuclear factor kappa-B kinase subunit epsilon (Homo sapiens) (UniProt Q14164).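 Further: reported values are averaged percent inhibition figures against human IKKε.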
T1 sequence (whole entry): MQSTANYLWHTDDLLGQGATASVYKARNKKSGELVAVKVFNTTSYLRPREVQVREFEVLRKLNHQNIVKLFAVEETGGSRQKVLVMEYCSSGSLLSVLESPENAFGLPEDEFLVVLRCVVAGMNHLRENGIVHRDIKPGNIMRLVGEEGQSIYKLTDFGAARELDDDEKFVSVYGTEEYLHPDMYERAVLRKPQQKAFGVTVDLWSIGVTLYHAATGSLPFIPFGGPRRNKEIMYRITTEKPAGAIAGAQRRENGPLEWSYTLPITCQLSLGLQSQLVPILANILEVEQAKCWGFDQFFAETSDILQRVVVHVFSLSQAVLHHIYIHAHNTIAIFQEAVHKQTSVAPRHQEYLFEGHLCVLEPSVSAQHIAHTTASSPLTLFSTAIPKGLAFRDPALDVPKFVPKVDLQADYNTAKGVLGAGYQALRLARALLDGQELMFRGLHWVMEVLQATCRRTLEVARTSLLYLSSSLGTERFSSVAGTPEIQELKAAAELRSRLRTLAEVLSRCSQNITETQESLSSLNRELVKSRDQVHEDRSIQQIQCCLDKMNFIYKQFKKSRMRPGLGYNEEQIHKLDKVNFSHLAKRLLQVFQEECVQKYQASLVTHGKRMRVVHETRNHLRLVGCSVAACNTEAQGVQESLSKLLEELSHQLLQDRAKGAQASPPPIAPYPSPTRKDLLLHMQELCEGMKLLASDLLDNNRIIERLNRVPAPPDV
As to conditions: at 1 µM.

Assay [2] addresses T2, Serine/threonine-protein kinase Nek1 (Homo sapiens) (UniProt Q96PY6).
T2 sequence (whole entry): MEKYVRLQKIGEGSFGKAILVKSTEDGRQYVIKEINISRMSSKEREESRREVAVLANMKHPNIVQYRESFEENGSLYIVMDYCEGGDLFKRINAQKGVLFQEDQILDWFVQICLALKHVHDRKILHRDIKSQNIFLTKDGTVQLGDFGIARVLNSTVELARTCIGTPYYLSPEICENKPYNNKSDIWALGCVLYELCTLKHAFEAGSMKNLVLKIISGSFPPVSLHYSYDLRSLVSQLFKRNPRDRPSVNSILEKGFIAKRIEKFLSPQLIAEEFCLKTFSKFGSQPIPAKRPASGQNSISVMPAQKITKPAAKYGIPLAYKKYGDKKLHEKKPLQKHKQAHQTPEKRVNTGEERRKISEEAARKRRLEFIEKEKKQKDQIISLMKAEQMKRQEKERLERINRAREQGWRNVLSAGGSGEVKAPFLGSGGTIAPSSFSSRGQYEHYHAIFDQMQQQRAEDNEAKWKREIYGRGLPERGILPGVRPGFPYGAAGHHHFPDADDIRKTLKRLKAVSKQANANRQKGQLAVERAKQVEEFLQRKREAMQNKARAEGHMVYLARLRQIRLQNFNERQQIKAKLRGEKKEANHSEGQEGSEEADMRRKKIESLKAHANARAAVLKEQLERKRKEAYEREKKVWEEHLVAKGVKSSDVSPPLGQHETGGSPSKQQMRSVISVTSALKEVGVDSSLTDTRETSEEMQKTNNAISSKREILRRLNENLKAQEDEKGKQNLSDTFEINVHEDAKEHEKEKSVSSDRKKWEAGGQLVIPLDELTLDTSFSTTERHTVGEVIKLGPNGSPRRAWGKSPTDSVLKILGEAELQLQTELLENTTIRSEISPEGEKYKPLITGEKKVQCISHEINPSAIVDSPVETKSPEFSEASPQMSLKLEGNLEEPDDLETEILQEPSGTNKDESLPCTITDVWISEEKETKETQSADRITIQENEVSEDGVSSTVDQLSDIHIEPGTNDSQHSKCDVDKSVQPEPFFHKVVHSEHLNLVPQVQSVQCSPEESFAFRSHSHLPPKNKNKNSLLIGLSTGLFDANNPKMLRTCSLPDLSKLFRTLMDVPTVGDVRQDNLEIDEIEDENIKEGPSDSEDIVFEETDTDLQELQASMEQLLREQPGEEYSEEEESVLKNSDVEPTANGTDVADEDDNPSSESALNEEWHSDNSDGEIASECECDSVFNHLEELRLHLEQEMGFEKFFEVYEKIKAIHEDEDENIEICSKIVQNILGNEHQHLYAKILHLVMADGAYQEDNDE
The note with it: at 0.1 µM.

Assay [3] deals with T2, Serine/threonine-protein kinase Nek1 (Homo sapiens). The note with it: at 1 µM.
In assay [4] the target is T3, Serine/threonine-protein kinase Nek2 (Homo sapiens) (UniProt P51955).
T3 sequence (whole entry): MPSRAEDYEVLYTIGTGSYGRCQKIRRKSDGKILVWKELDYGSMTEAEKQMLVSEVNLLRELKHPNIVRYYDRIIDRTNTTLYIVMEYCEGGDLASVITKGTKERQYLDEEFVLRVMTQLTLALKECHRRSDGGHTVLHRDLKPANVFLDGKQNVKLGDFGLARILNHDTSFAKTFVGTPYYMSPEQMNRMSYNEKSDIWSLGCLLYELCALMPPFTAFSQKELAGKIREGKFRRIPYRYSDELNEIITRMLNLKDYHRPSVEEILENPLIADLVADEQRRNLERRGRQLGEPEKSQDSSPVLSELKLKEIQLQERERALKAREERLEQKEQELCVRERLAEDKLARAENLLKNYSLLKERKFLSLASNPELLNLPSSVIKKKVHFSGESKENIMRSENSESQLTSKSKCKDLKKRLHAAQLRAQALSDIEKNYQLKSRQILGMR
The note with it: at 0.1 µM.

In assay [5] the target is T3, Serine/threonine-protein kinase Nek2 (Homo sapiens). As to conditions: at 1 µM.
The target of assay [6] is Serine/threonine-protein kinase Nek6 (Homo sapiens) (UniProt Q9HC98). The note with it: at 0.1 µM.
Sequence of Serine/threonine-protein kinase Nek6 (Homo sapiens) (Q9HC98 whole entry): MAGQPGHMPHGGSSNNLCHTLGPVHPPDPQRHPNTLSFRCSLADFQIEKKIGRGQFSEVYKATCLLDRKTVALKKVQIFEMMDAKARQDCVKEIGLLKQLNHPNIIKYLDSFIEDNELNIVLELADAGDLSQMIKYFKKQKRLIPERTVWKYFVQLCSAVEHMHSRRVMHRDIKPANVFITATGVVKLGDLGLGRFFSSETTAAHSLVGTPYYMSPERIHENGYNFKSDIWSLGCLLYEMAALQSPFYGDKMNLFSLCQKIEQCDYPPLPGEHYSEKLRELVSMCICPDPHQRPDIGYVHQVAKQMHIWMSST
For assay [7] the target is unchanged. As to conditions: at 1 µM.
For assay [8], the target named is Serine/threonine-protein kinase Nek7 (Homo sapiens) (UniProt Q8TDX7). As to conditions: at 0.1 µM.
Sequence of Serine/threonine-protein kinase Nek7 (Homo sapiens) (Q8TDX7 whole entry, looked up): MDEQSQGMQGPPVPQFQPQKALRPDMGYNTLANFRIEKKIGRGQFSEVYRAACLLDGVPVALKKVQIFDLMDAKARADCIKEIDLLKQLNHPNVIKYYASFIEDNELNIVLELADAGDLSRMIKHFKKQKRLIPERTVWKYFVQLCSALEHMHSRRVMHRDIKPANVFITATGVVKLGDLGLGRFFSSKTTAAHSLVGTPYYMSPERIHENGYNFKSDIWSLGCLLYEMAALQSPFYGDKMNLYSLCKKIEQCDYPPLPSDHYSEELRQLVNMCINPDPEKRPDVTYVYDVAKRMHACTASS
Assay [9] has the same target. The note with it: at 1 µM.
In assay [10] the target is T4, Serine/threonine-protein kinase Nek9 (Homo sapiens) (UniProt Q8TD19).
T4 sequence (whole entry): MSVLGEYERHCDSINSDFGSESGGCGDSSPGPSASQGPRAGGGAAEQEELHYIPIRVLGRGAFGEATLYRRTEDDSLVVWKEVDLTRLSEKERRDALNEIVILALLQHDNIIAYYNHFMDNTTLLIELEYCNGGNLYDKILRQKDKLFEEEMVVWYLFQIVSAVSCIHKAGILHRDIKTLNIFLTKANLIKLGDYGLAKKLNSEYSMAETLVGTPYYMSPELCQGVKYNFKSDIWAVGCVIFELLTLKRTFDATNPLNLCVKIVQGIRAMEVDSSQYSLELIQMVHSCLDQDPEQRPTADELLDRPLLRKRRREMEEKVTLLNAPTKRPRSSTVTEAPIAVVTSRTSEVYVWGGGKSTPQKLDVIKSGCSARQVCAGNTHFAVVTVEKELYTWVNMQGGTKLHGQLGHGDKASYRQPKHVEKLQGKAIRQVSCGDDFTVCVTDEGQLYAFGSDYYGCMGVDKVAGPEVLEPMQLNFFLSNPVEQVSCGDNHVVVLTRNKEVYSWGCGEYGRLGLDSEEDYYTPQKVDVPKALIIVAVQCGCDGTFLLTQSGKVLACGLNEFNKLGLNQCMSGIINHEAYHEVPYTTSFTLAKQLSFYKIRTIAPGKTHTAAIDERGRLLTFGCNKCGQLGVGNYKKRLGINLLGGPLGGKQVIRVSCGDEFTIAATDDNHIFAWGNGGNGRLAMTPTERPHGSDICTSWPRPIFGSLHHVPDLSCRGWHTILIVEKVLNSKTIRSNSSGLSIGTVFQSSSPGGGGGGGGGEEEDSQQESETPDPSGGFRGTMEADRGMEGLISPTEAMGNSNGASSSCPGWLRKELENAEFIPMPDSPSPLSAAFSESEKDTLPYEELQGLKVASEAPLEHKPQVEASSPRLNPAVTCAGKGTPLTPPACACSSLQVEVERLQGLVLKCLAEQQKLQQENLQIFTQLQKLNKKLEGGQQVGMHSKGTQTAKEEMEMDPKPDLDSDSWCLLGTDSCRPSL
The note with it: at 0.1 µM.

The target in assay [11] is T4, Serine/threonine-protein kinase Nek9 (Homo sapiens). The note with it: at 1 µM.
Assay [12] deals with Serine/threonine-protein kinase PLK1 (Homo sapiens) (UniProt P53350). As to conditions: at 0.1 µM.
Sequence of Serine/threonine-protein kinase PLK1 (Homo sapiens) (P53350 whole entry): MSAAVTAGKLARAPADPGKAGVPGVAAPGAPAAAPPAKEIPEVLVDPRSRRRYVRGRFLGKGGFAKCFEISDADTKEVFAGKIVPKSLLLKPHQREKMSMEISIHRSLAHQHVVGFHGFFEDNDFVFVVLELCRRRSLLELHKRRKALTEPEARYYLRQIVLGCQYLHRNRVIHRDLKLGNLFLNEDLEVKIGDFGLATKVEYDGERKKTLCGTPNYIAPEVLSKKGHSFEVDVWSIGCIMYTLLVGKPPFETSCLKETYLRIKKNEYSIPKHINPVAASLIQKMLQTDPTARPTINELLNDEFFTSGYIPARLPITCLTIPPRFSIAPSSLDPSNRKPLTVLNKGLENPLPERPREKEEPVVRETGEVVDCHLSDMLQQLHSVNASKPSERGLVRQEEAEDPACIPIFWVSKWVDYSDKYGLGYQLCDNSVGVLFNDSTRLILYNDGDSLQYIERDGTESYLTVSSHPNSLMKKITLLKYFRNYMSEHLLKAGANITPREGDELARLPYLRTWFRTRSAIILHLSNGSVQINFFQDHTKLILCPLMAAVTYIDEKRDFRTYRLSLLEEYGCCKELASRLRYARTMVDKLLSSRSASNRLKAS
The target is the same in assay [13]. As to conditions: at 1 µM.
In assay [14] the target is T5, Dual specificity protein kinase TTK (Homo sapiens) (UniProt P33981).
T5 sequence (whole entry): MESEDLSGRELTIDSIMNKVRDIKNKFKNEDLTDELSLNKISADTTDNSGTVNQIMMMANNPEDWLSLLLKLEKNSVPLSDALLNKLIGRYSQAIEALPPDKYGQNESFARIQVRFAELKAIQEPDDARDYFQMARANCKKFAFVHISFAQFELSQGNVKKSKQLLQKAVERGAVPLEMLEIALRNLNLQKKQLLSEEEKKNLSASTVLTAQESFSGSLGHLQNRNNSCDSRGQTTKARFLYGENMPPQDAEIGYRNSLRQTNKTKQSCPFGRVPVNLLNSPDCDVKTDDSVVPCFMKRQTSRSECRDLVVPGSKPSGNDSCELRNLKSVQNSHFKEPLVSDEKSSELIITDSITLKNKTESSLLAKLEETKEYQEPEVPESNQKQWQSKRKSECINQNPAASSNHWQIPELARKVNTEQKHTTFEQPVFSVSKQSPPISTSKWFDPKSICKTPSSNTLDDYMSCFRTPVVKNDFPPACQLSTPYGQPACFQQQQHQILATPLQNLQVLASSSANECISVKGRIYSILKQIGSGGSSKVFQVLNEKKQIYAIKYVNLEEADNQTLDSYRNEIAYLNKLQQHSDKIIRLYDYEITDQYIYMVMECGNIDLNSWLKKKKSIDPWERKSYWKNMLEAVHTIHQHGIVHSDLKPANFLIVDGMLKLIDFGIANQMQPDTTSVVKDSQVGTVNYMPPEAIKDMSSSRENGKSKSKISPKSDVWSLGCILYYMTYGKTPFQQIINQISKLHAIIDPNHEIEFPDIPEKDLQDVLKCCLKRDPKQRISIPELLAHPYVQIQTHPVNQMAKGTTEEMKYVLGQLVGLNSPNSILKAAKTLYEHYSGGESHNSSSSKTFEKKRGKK
As to conditions: at 0.1 µM.

Assay [15] relates to T6, Receptor-type tyrosine-protein kinase FLT3 (Homo sapiens), P36888 [D835Y].
T6 sequence (whole entry): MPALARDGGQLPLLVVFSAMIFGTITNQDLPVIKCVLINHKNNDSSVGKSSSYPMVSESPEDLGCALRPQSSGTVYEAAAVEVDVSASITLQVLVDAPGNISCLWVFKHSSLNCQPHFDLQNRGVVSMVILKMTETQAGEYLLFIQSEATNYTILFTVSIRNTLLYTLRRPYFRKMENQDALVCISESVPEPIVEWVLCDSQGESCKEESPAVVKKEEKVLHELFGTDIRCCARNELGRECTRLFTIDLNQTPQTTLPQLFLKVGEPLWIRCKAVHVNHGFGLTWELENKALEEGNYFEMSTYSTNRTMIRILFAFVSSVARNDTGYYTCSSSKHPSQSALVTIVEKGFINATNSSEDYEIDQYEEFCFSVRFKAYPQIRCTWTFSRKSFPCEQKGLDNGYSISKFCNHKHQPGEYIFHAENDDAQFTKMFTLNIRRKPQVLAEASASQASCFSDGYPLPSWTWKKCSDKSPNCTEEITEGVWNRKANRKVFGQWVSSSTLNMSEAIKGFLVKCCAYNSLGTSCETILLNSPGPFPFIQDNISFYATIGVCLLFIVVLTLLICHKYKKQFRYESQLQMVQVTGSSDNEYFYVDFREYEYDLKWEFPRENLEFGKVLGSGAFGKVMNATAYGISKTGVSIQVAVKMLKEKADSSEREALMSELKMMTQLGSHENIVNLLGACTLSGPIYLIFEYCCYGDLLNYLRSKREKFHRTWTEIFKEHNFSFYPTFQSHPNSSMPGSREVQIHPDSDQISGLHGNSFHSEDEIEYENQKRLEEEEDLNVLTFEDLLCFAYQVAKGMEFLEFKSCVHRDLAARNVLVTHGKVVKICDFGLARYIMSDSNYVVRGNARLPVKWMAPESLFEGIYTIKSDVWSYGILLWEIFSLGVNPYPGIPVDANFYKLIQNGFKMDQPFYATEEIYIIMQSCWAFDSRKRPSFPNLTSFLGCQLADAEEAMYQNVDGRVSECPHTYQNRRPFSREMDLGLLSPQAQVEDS
The note with it: at 1 µM.

For assay [16], the target named is Vascular endothelial growth factor receptor 3 (Homo sapiens) (UniProt P35916). As to conditions: at 0.1 µM.
Sequence of Vascular endothelial growth factor receptor 3 (Homo sapiens) (P35916 whole entry): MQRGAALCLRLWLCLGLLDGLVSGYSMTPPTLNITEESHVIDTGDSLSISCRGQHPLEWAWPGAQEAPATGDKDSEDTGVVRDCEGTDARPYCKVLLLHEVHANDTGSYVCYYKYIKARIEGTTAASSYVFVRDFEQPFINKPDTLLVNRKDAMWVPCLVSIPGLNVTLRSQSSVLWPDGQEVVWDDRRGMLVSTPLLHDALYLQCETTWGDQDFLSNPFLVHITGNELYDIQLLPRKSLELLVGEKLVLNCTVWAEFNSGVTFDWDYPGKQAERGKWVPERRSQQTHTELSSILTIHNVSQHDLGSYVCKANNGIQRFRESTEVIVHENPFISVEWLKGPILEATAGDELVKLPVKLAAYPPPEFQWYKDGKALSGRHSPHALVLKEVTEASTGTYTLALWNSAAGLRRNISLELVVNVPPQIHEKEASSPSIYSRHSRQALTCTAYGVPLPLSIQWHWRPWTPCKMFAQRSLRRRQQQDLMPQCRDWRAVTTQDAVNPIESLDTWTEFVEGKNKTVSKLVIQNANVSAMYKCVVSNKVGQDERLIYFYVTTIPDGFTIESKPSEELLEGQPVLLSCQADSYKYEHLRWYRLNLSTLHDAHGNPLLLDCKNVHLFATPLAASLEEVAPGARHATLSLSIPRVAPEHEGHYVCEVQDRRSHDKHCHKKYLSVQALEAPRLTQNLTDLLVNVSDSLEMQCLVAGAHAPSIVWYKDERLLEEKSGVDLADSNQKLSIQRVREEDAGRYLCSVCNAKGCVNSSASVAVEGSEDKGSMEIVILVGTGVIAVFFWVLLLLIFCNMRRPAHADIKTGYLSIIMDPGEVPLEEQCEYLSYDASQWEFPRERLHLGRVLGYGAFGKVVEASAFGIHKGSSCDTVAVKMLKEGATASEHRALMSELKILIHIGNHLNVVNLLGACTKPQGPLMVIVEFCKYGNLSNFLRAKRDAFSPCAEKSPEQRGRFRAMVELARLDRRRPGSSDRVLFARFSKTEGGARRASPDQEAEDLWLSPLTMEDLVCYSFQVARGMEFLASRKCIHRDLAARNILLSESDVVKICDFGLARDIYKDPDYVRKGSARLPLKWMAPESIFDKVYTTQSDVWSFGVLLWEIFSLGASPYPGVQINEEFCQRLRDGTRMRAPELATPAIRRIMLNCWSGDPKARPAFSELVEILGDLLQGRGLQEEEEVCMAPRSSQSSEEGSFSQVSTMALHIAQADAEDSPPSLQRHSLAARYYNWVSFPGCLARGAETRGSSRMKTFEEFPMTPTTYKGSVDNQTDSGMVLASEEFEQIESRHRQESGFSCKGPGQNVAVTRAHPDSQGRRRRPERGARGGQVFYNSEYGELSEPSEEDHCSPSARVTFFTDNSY
Assay [17] has the same target. As to conditions: at 1 µM.
Assay [18] has as its target Macrophage colony-stimulating factor 1 receptor (Homo sapiens) (UniProt P07333). As to conditions: at 0.1 µM.
The target is the same in assay [19]. The note with it: at 1 µM.
Assay [20] addresses Tyrosine-protein kinase Fyn (Homo sapiens) (UniProt P06241). As to conditions: at 0.1 µM.

Sequence of Macrophage colony-stimulating factor 1 receptor (Homo sapiens) (P07333 whole entry): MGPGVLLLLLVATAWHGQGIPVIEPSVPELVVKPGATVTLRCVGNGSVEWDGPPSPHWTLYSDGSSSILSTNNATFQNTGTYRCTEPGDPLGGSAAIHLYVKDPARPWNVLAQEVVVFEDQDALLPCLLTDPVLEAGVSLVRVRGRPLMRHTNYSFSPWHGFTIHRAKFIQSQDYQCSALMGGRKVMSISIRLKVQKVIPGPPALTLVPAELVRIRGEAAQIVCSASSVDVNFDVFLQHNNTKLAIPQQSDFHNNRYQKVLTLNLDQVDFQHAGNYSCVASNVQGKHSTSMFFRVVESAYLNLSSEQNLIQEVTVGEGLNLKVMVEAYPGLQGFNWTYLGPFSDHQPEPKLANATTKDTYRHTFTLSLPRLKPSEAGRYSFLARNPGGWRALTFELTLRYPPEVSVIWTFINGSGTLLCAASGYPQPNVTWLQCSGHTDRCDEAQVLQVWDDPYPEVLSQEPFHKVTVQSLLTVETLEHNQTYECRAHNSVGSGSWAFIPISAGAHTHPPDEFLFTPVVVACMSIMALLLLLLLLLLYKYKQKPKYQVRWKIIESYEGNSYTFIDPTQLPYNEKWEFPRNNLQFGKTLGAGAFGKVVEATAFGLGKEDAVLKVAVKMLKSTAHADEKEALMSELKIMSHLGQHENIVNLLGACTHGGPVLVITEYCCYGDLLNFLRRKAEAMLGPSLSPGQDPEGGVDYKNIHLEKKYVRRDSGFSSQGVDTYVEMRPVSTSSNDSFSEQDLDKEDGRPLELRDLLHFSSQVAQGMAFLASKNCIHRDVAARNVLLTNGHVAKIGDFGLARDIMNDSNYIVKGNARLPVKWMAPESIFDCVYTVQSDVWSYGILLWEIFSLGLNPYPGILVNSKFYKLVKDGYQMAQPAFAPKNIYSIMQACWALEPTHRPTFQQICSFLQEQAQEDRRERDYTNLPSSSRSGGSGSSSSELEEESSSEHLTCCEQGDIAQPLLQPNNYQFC
Sequence of Tyrosine-protein kinase Fyn (Homo sapiens) (P06241 2-537 limits assumed): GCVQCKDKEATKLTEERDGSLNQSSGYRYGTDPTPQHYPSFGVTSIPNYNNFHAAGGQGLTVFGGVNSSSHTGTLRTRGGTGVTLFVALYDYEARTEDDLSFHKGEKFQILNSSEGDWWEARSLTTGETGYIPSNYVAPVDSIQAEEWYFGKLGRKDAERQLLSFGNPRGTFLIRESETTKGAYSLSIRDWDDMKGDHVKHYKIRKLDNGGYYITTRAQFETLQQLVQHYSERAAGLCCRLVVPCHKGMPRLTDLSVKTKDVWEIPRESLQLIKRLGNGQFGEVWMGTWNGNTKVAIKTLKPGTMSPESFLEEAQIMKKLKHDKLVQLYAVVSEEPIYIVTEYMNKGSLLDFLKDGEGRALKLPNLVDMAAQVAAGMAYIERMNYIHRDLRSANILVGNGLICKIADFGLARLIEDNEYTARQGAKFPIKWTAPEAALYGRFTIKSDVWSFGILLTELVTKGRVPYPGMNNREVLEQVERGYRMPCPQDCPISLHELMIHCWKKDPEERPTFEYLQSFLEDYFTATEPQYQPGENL

For `NS(=O)(=O)c1cccc(-c2cc3ccncc3cc2OCc2ccccc2)c1`, the inhibition was 5.04% in [1]; 2.64% in [2]; 2.55% in [3]; 5.53% in [4]; 6.81% in assay [5]; 0.87% in assay [6]. For the same molecule, the inhibition in assay [7] was -0.35%; in assay [8] it was 5.92%; in [9], 3.78%; in assay [10], 2.36%; in assay [11], 5.52%; in [12], 3.05%. Also, the inhibition is 4.2% in assay [13]; 7.53% in [14]; -1.3% in assay [15]; 15.2% in assay [16]; 18.5% in assay [17]; 4.7% in [18]. In addition, the results for the inhibition in assay [19] and in [20] were 5.36% and 4.1%, respectively.

As for `COc1cccc(-n2ncc3c(N/N=C/c4ccc(C)cc4)ncnc32)c1`, the inhibition in assay [1] stood at 6.9%; in assay [2] it was 5.55%; in [3], 9.78%; in [4], 8.39%; in assay [5], 10.7%; in [6] it was 3.25%. Moreover, the inhibition in [7] amounted to 3.08%; in [8], 4.05%; in [9], 10.1%; in assay [10], 9.27%; in assay [11], 9.51%; in assay [12], 7.38%. Also, the inhibition came out at 14.2% in assay [13]; 18.3% in assay [14]; 10.3% in assay [15]; 3.28% in [16]; 4.5% in assay [17]; 4.53% in [18]. Further, the inhibition in [19] was 12.9%; in assay [20], 5.39%.
